Experimental findings from the supplement of paper PMC8728848 are described below.

This excerpt belongs to a sample that is enriched for the strongest signals.

Common to all, as to assay: glycan array binding signal (z-score within array); higher = stronger binding
Settings in all cases: glycan notation: IUPAC condensed, linker removed

The target in assay [1] is Gal3S4S(b1-4)GlcNAc. The essentials: (§1)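 Glycan array binding is given as a within-array Z-score, which can be read as non-binding when negative. The arrays, 3228 of them, came from the Consortium for Functional Glycomics database and were retained only where the protein sequence was available. Z-scores were averaged across arrays of the same protein sequence at different concentrations or buffers and across linkers.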

In assay [2] the target is GalNAc4S6S(b1-4)GlcNAc. The essentials: as §1
The target in assay [3] is GlcNAc(b1-2)Man(a1-3)[GlcNAc(b1-4)][GlcNAc(b1-2)Man(a1-6)]Man(b1-4)GlcNAc(b1-4)GlcNAc. The essentials:
as §1

Assay [4] deals with GlcNAc(b1-2)[GlcNAc(b1-6)]Man(a1-6)[GlcNAc(b1-2)Man(a1-3)][GlcNAc(b1-4)]Man(b1-4)GlcNAc(b1-4)GlcNAc. A digest of the protocol: as §1
In assay [5] the target is GlcNAc(b1-3)Gal(b1-4)GlcNAc. A digest of the protocol:
as §1

Assay [6] addresses GlcNAc(b1-3)Gal(b1-4)GlcNAc(b1-3)Gal(b1-4)GlcNAc(b1-2)[GlcNAc(b1-3)Gal(b1-4)GlcNAc(b1-3)Gal(b1-4)GlcNAc(b1-6)]Man(a1-6)[GlcNAc(b1-3)Gal(b1-4)GlcNAc(b1-3)Gal(b1-4)GlcNAc(b1-2)Man(a1-3)]Man(b1-4)GlcNAc(b1-4)[Fuc(a1-6)]GlcNAc. The essentials:
as §1

Assay [7] has as its target GlcNAc(b1-3)[GlcNAc(b1-6)]Gal(b1-4)GlcNAc. A digest of the protocol:
as §1

Assay [8] concerns the target GlcNAc(b1-4)GlcNAc(b1-4)GlcNAc(b1-4)GlcNAc(b1-4)GlcNAc. A digest of the protocol:
as §1

Assay [9] has as its target Kdn(a2-3)Gal(b1-3)GalNAc. The essentials:
as §1

For assay [10], the target named is Man(a1-3)[Man(a1-6)]Man(b1-4)GlcNAc(b1-4)GlcNAc. The essentials: as §1
The target of assay [11] is Man(a1-6)Man. The essentials:
as §1

Assay [12] concerns the target Neu5Ac(a2-3)Gal(b1-3)GalNAc(b1-4)[Neu5Ac(a2-3)]Gal(b1-4)Glc. A digest of the protocol:
as §1

The target of assay [13] is Neu5Ac(a2-3)Gal(b1-3)[Fuc(a1-4)]GlcNAc(b1-3)Gal(b1-3)[Fuc(a1-4)]GlcNAc. The essentials:
as §1

The target in assay [14] is Neu5Ac(a2-3)Gal(b1-4)GlcNAc(b1-3)Gal. A digest of the protocol:
as §1

Assay [15] deals with Neu5Ac(a2-3)Gal(b1-4)GlcNAc(b1-3)Gal(b1-4)GlcNAc(b1-6)[Gal(b1-3)]GalNAc. A digest of the protocol:
as §1

Assay [16] concerns the target Neu5Ac(a2-3)Gal(b1-4)[Fuc(a1-3)]GlcNAc(b1-3)GalNAc. The essentials: as §1
For assay [17], the target named is Neu5Ac(a2-3)[GalNAc(b1-4)]Gal(b1-4)GlcNAc(b1-3)GalNAc. A digest of the protocol:
as §1

For assay [18], the target named is Neu5Ac(a2-6)Gal(b1-4)GlcNAc(b1-2)[Neu5Ac(a2-6)Gal(b1-4)GlcNAc(b1-4)]Man(a1-3)[GlcNAc(b1-4)][Neu5Ac(a2-6)Gal(b1-4)GlcNAc(b1-4)Man(a1-6)]Man(b1-4)GlcNAc(b1-4)GlcNAc. The essentials: as §1
For assay [19], the target named is Neu5Ac(a2-8)Neu5Ac(a2-3)Gal(b1-3)GalNAc(b1-4)[Neu5Ac(a2-3)]Gal(b1-4)Glc. A digest of the protocol:
as §1

B1: Gal 12 (Homo sapiens), Q96DT0 (protein)
chain: MSQPSGGRAPGTRIYSWSCPTVMSPGEKLDPIPDSFILQPPVFHPVVPYVTTIFGGLHAGKMVMLQGVVPLDAHRFQVDFQCGCSLCPRPDIAFHFNPRFHTTKPHVICNTLHGGRWQREARWPHLALRRGSSFLILFLFGNEEVKVSVNGQHFLHFRYRLPLSHVDTLGIFGDILVEAVGFLNINPFVEGSREYPAGHPFLLMSPRLEVPCSHALPQGLSPGQVIIVRGLVLQEPKHFTVSLRDQAAHAPVTLRASFADRTLAWISRWGQKKLISAPFLFYPQRFFEVLLLFQEGGLKLALNGQGLGATSMNQQALEQLRELRISGSVQLYCVHS
Take B1: the “glycan array binding signal (z-score)” value was 0.103 in [1]; -0.099 in [2]; 0.085 in assay [3]; -0.54 in [4]; -0.475 in assay [5]; 0.115 in assay [6]. Moreover, the “glycan array binding signal (z-score)” value is -0.57 in assay [7]; -0.139 in assay [8]; 0.39 in assay [9]; -0.172 in assay [10]; -0.442 in assay [11]; 0.416 in assay [12]. In addition, the “glycan array binding signal (z-score)” value in [13] is -0.082; in assay [14], -0.004; in assay [15] it was -0.81; in [16], 2.37; in assay [17] it was -0.063; in [18], 0.922. Also, the “glycan array binding signal (z-score)” value in assay [19] is -0.299.
